Results as given in PubChem BioAssay (NCATS).
Values without a mark were called inactive. For some assays here: Measured potencies and affinities stand elsewhere. The source made the active and inactive calls.

Columns and labels:
[1] = Ebola virus entry assay, green fluorescence channel
[2] = Ebola virus entry assay, blue channel fluorescence
Wherever efficacy is given: 0% is about no effect.

Structure (SMILES) | efficacy [1] | outcome [2] | AC50 [2]
CCCN[C@H]1CCc2nc(N)sc2C1 | -13.1% | inactive | 
O=C1C(=O)c2ccccc2C(O)=C1C1CCC(c2ccc(Cl)cc2)CC1 (stereo not drawn) | 18.6% | inactive | 
CN(N=O)C(=O)N[C@@H]1[C@@H](O)[C@H](O)[C@@H](CO)O[C@@H]1O | -17.3% | inactive | 
CC(=O)N[C@@H](CS)C(=O)O | -17.9% | inactive | 
COC(=O)[C@H]1[C@H]2C[C@@H]3c4[nH]c5cc(OC)ccc5c4CCN3C[C@H]2C[C@@H](OC(=O)c2cc(OC)c(OC)c(OC)c2)[C@@H]1OC | 32.6% | inactive | 
CCC1=C[C@@H]2CN(C1)Cc1c([nH]c3ccccc13)[C@@](C(=O)OC)(c1cc3c(cc1OC)N(C)[C@H]1[C@@](O)(C(=O)OC)[C@H](OC(C)=O)[C@]4(CC)C=CCN5CC[C@]31[C@@H]54)C2 | -100% |  | 0.112 µM (active)
Cc1nccn1CC1CCc2c(c3ccccc3n2C)C1=O (stereo not drawn) | -22.2% | inactive | 
O=C(c1ccccc1)c1ccc2n1CCC2C(=O)O (stereo not drawn) | 22% | inactive | 
COc1ccc(OC)c(C(O)CNC(=O)CN)c1 (stereo not drawn) | 13.6% | inactive | 
CN(C)CCC=C1c2ccccc2C=Cc2ccccc21 | 108% | inactive | 
Cc1oncc1C(=O)Nc1ccc(C(F)(F)F)cc1 | -17.5% | inactive | 
O=C(O)P(=O)(O)O | -12.5% | inactive | 
Clc1ccc2c(c1)C(N1CCNCC1)=Nc1ccccc1O2 | 94.9% |  | 14.1 µM (active)
CO[C@H]1C=CO[C@@]2(C)Oc3c(C)c(O)c4c(O)c(c(/C=N/N5CCN(C)CC5)c(O)c4c3C2=O)NC(=O)/C(C)=C\C=C[C@H](C)[C@H](O)[C@@H](C)[C@@H](O)[C@@H](C)[C@H](OC(C)=O)[C@@H]1C | 60.3% | inactive | 
Cc1cccc(Nc2ccccc2C(=O)O)c1C | 32.2% | inactive | 
CC(=O)[C@]1(O)Cc2c(O)c3c(c(O)c2[C@@H](O[C@H]2C[C@H](N)[C@H](O)[C@H](C)O2)C1)C(=O)c1ccccc1C3=O | 27.8% | inactive | 
CC(C)C1CCC(C(=O)N[C@H](Cc2ccccc2)C(=O)O)CC1 (stereo partly drawn) | -31.7% | inactive | 

Structure (SMILES) | efficacy [1] | outcome [2] | AC50 [2]
CCN(CC)CCNC(=O)c1c(C)[nH]c(/C=C2\C(=O)Nc3ccc(F)cc32)c1C | -131% |  | 3.55 µM (active)
Cc1cn([C@H]2C[C@H](N=[N+]=[N-])[C@@H](CO)O2)c(=O)[nH]c1=O | 17% | inactive | 
OCCOCCN1CCN(C(c2ccccc2)c2ccc(Cl)cc2)CC1 (stereo not drawn) | 86% | inactive | 
CC(S)C(=O)NCC(=O)O (stereo not drawn) | -25.6% | inactive | 
CC(C)NCC(O)COc1ccc(CCOCC2CC2)cc1 (stereo not drawn) | 65% | inactive | 
CC(N)C12CC3CC(CC(C3)C1)C2 (stereo not drawn) | 56.9% | inactive | 
CN(C)CCc1c[nH]c2ccc(CS(=O)(=O)N3CCCC3)cc12 | -14.5% | inactive | 
O=C(O)CCCc1ccccc1 | -16.1% | inactive | 
O[C@@H](CNC[C@H](O)[C@H]1CCc2cc(F)ccc2O1)[C@@H]1CCc2cc(F)ccc2O1 | -189% |  | 11.2 µM (active)
Nc1ncn([C@@H]2O[C@H](CO)[C@@H](O)[C@H]2O)c(=O)n1 | -20.9% | inactive | 
COc1cc2nc(N3CCN(C(=O)c4ccco4)CC3)nc(N)c2cc1OC | 75.4% | inactive | 
CN1CCN(C2=Nc3ccccc3Oc3ccc(Cl)cc32)CC1 | 112% | inactive | 
CC(C)(C(=O)O)c1ccc(C(O)CCCN2CCC(C(O)(c3ccccc3)c3ccccc3)CC2)cc1 (stereo not drawn) | -13% | inactive | 
Cc1cccc(Nc2ccncc2S(=O)(=O)NC(=O)NC(C)C)c1 | -34.9% | inactive | 
C#C[C@]1(O)CC[C@H]2[C@@H]3CCC4=Cc5oncc5C[C@]4(C)[C@H]3CC[C@@]21C | 22.7% | inactive | 
CCOc1ccc2ccccc2c1C(=O)N[C@@H]1C(=O)N2[C@@H]1SC(C)(C)[C@@H]2C(=O)O | 20.5% | inactive | 
CC(=O)Nc1nnc(S(N)(=O)=O)s1 | -19.1% | inactive | 
